Here are results for five compounds from PubChem BioAssay.

A short description of experiment [1]: small molecules captured by biotinylated probe aFSTL3 – biochemical, small-molecule microarray, fluorescence 635/667, stem cell growth factor project, primary screen (AID 1064).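 Further: measures binding of the biotinylated anti-FSTL3 antibody to printed compounds.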 The settings on record: higher = more signal.
Experiment [2] can be described thus: binders from COS7 lysate, DM2A8 probe, primary screen, torsin A project, cell lysate, small-molecule microarray, fluorescence 635/667 (AID 1065). The settings on record: higher = more signal, COS7 lysate expressing mutant human TOR1A.
Experiment [3] can be described thus: small molecules captured by biotinylated probe aFGF2 – biochemical, small-molecule microarray, fluorescence 635/667, stem cell growth factor project, primary screen (AID 1067).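 Further: measures binding of biotinylated aFGF2 protein to printed compounds on slides; z-score merges feature fluorescence and signal-to-noise across triplicate slides.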 To be noted: higher = more signal.
Experiment [4] can be described thus: small molecules captured by biotinylated probe aFGF10 – biochemical, small-molecule microarray, fluorescence 635/667, stem cell growth factor project, primary screen (AID 1071).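 Further: score merges 667 nm spot intensity and signal to noise from triplicate slides.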 The settings on record: higher = more signal.
Experiment [5] concerns the target Neurogenic locus notch homolog protein 2 (Homo sapiens) (UniProt Q04721). Put plainly: small molecules binding Notch2 protein – biochemical, small-molecule microarray, 635 nm fluorescence, stem cell growth factors, primary screen (AID 1073). The settings on record: higher = more signal.
Experiment [6] has as its target Pro-neuregulin-1, membrane-bound isoform (Homo sapiens) (UniProt Q02297). As to the kind of experiment: small molecules binding neuregulin-1 protein – biochemical, small-molecule microarray, fluorescence 635/667, psychiatric disease protein project, primary screen (AID 1075).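 Further: score combines 667 nm spot fluorescence with signal to noise.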 To be noted: NRG1 binding, 635 nm fluorescence, higher = more signal.
Experiment [7] has as its system Neuregulin-1 EGF-like domain. As to the kind of experiment: small molecules binding NRG1 EGF domain – biochemical, small-molecule microarray, 635 nm fluorescence, primary screen (AID 1081).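 Further: binding of the protein to compounds printed on small-molecule microarray slides.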 To be noted: higher = more signal.
A short description of experiment [8]: FRG1 expression reporter modulators in myotubes – cell-based, C2C12 myotubes, firefly/Renilla luciferase, luminescence, FRG1 inhibition for FSHD, primary screen (AID 1084). The settings on record: FRG1 promoter luciferase, higher = more signal, called active from +8 up or from −8 down.
A short description of experiment [9]: small molecules captured by biotinylated probe aFST – biochemical, small-molecule microarray, fluorescence 635/667, stem cell growth factor project, primary screen (AID 1086).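 Further: score merges 667 nm fluorescence with signal-to-noise of each printed compound spot.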 The settings on record: higher = more signal.
Experiment [10] is described as follows: binders of probe aHhip on microarray, primary screen, stem cell growth factor project, biochemical, small-molecule microarray, fluorescence 635/667 (AID 1087).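 Further: score merges spot fluorescence at 667nm with spot signal to noise ratio.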 The settings on record: higher = more signal.
Experiment [11] has as its system PRMT1 (protein arginine N-methyltransferase 1). Put plainly: small molecules binding arginine methyltransferase PRMT1 – biochemical, small-molecule microarray, 635 nm fluorescence, primary screen (AID 1088).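 Further: binding of Prmt1 protein to compounds spotted on small-molecule microarray slides.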 The settings on record: higher = more signal.
Experiment [12] in a line: growth effects on S. cerevisiae YJM789 – YJM789 clinical isolate, OD600, 24 h, basal, primary screen (AID 1089).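 Further: growth of clinical yeast isolate S. cerevisiae YJM 789 seeded 1000 cells per well; test concentration not given here.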 To be noted: higher = more signal, called active from +8 up or from −8 down.
The nature of experiment [13]: S. pombe growth modifiers, basal conditions – strain 972, OD600, 24 h, no modulator, primary screen (AID 1090).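 Further: basal condition with compound alone and no growth modifier present; test concentration not given here.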 The settings on record: S. pombe 972 growth, higher = more signal, called active from +8 up or from −8 down.
Experiment [14] is described as follows: budding yeast growth modifiers under rapamycin – strain BY4716, OD600, 96 h, primary screen (AID 1091). Further: test concentration not given here. To be noted: S. cerevisiae BY4716 + rapamycin, higher = more signal, called active from +8 up or from −8 down.
In experiment [15] the target is Torsin-1A-interacting protein 2 (Homo sapiens) (UniProt Q8NFQ8). Put plainly: small molecules binding lysate-expressed LULL1 – cell lysate, human LULL1 lysate, 635/667 nm fluorescence, primary screen (AID 1092).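 Further: probe is lysate of COS7 cells overexpressing human LULL1; score merges per-feature 667 nm fluorescence with signal-to-noise.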 The settings on record: small-molecule microarray, hLULL1 lysate binding, 635 nm fluorescence; higher = more signal.
Torsin-1A-interacting protein 2 (Homo sapiens), sequence (Q8NFQ8 whole entry, looked up): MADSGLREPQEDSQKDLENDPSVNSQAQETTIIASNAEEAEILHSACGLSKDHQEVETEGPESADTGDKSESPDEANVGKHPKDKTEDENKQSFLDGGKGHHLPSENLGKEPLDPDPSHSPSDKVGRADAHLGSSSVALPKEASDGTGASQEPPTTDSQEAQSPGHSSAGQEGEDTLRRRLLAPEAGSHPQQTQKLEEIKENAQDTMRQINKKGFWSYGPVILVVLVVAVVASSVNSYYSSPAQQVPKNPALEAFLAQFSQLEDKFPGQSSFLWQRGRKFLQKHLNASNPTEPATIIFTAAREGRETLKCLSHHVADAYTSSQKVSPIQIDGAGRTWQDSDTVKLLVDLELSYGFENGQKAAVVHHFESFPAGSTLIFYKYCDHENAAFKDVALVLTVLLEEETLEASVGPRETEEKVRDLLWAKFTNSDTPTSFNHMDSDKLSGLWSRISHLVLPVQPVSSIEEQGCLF
A short description of experiment [16]: optical density change of DRC41 E. coli – strain DRC41, OD650, 24 h, E. coli filamentation project, primary screen (AID 1093).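 Further: MC1000 strain lacking acrAB efflux and sulA so SOS filamentation is blocked; test concentration not given here.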 The settings on record: E. coli DRC41 growth, higher = more signal, called active from +8 up or from −8 down.
Experiment [17] is described as follows: probe aLefty2 binding to arrayed compounds – biochemical, biotinylated probe, 635/667 nm fluorescence, primary screen (AID 1094).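 Further: score merges spot fluorescence near 667 nm with spot signal-to-noise ratio.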 To be noted: small-molecule microarray, higher = more signal.
Experiment [18] deals with Noggin (protein binding on small-molecule microarray). Put plainly: small molecules binding Noggin protein – biochemical, 635/667 nm fluorescence, primary screen (AID 1095).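 Further: score merges 667 nm feature fluorescence with signal to noise over triplicate slides.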 To be noted: 635 nm fluorescence, higher = more signal.
For experiment [19], the target named is Neurogenic locus notch homolog protein 3 (Homo sapiens) (UniProt Q9UM47). Put plainly: small molecules binding NOTCH3 protein – biochemical, 635/667 nm fluorescence, primary screen (AID 1096). To be noted: small-molecule microarray, 635 nm fluorescence, higher = more signal.
A short description of experiment [20]: probe aEGFR binding to arrayed compounds – biochemical, biotinylated probe, 635/667 nm fluorescence, primary screen (AID 1097).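 Further: probe is a biotinylated anti-EGFR antibody binding compounds printed on slides; score combines fluorescence near 667 nm and signal to noise of each spot.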 The settings on record: small-molecule microarray, higher = more signal.

Active and inactive are the calls of the source.

Neurogenic locus notch homolog protein 2 (Homo sapiens), sequence (Q04721 whole entry, looked up, canonical isoform): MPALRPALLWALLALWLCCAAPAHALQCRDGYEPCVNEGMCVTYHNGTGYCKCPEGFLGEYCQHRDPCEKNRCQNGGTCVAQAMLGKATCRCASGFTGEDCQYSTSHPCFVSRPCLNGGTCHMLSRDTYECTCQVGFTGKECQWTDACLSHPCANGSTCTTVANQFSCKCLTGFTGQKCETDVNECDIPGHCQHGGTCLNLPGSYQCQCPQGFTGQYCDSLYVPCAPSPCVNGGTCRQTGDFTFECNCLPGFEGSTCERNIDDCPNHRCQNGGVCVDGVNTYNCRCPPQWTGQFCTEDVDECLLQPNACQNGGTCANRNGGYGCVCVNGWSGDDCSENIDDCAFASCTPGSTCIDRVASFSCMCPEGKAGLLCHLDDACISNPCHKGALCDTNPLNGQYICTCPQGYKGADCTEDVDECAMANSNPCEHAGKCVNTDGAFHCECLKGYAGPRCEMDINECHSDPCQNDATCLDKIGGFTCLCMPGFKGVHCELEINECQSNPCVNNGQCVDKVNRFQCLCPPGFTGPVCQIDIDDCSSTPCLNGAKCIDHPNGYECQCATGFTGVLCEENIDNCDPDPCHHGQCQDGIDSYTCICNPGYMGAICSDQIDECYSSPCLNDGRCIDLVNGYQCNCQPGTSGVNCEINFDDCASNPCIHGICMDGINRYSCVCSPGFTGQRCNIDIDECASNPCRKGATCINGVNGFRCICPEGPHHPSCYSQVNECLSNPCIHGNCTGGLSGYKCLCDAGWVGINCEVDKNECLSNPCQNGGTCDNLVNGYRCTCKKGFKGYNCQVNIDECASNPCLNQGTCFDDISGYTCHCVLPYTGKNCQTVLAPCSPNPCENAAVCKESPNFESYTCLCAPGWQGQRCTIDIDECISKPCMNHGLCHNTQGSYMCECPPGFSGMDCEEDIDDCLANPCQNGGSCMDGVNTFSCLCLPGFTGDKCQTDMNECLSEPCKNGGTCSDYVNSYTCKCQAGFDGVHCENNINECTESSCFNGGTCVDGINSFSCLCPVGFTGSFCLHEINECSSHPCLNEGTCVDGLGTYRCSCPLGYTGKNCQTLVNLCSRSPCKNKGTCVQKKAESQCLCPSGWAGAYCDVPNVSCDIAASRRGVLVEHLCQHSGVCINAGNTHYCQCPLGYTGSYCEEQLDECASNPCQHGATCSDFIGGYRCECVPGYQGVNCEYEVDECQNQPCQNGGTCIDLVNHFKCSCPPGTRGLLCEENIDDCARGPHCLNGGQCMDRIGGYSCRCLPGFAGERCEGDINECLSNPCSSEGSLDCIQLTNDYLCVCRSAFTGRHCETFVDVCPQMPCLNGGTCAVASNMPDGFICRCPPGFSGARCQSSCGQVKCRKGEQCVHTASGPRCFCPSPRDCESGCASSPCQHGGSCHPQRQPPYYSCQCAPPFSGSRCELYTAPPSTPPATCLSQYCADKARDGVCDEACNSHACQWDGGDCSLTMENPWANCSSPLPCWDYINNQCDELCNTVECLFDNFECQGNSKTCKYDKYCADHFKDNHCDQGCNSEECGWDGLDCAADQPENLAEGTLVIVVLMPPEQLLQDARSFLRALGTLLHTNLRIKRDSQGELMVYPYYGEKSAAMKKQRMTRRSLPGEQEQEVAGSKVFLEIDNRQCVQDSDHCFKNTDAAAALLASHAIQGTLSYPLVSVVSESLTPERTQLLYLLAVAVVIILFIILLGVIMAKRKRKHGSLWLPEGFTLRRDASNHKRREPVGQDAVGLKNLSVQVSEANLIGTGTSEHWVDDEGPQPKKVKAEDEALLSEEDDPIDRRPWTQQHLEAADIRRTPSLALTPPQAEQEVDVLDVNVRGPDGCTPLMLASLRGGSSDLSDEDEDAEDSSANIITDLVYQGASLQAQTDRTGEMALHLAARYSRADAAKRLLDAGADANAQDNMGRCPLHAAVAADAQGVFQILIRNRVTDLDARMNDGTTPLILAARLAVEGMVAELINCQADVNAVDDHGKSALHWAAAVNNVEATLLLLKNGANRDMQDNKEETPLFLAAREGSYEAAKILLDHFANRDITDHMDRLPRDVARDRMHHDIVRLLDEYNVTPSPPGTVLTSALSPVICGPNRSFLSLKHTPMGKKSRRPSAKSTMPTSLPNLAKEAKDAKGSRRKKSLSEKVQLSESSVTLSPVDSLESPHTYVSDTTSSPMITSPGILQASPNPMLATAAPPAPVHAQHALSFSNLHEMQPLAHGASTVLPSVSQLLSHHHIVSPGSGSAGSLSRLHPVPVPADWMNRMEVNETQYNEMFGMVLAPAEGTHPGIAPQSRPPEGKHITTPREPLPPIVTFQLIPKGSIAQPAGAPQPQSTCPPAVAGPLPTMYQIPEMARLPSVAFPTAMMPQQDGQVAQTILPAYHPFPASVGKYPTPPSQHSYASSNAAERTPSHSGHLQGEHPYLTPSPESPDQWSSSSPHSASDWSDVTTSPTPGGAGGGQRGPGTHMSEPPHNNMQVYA
Pro-neuregulin-1, membrane-bound isoform (Homo sapiens), sequence (Q02297 whole entry, looked up, the tested form may be a part, canonical isoform): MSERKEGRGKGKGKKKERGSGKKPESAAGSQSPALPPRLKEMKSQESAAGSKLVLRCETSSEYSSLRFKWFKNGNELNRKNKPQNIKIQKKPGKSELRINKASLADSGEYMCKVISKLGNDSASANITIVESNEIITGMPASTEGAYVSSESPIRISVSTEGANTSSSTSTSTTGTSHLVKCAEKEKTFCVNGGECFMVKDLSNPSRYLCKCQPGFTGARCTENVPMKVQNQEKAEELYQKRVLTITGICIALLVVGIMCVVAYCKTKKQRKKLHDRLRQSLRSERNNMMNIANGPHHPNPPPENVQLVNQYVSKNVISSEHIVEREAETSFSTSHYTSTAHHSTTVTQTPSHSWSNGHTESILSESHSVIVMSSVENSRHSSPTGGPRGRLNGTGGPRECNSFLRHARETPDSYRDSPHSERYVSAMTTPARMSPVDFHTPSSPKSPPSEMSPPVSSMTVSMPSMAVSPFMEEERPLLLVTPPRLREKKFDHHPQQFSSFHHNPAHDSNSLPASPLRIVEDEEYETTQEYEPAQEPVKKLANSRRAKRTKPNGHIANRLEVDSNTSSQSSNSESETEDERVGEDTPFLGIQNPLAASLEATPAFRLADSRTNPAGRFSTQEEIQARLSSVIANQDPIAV

Regarding `CC(=O)OC[C@H]1O[C@H](C#CCC2CCCCC2)C=C[C@@H]1OC(C)=O`, the composite z-score in [1] is -0.785; in experiment [2], 0.547; in [3], -0.0739; in experiment [4], 0.494; in experiment [5] it was 0.207; in [6] it was 0.833. Moreover, the composite z-score in experiment [7] was 0.828; in experiment [9] it was -0.0607; in experiment [10], -0.0618; in experiment [11], 1.18; in experiment [15] it was 1.17; in experiment [17], -0.194. The composite z-score amounted to 0.598 in [18], 0.568 in experiment [19] and 0.0698 in experiment [20]. The z-score in experiment [8] was 1.23 (inactive); in experiment [12] it was 0.877 (inactive); in experiment [13], -15.5 (active); in experiment [14], -0.525 (inactive); in [16], 1.1 (inactive).
For `CCOC(=O)NN=C1C[C@@H](O)[C@@H](O)[C@@H]2[C@@H]3C(=O)N(C[C@@H]4CCCO4)C(=O)[C@@H]3CC[C@H]12`, the composite z-score in experiment [1] is -0.548; in [2], -0.274; in experiment [3] it was -0.0217; in experiment [4], 0.217; in [5] it was 0.701; in experiment [6], 0.203. The composite z-score is 0.34 in [7]; -0.0482 in experiment [9]; -0.143 in [10]; 0.611 in experiment [11]; 0.448 in experiment [15]; -0.179 in experiment [17]. Further, the results for the composite z-score in [18], in experiment [19] and in [20] were 0.481, 0.411 and -0.0668, respectively. The z-score in experiment [8] is 0.577 (inactive); in experiment [12], -1.43 (inactive); in [13], -0.318 (inactive); in [14], -0.0602 (inactive); in [16] it was 0.416 (inactive).
For the compound `CON=C(C)CCN1CCc2nc(-c3ccccc3)c(-c3ccccc3)cc2C1`, the composite z-score in experiment [1] was -0.262; in [2], -0.052; in experiment [3], -0.128; in [4], -0.149; in experiment [5] it was 0.195; in experiment [6], 0.387. Besides, the composite z-score was -0.961 in experiment [7]; 0.0046 in [9]; -0.201 in [10]; 0.0214 in [11]; -0.919 in experiment [15]; -0.0699 in experiment [17]. In addition, the values for the composite z-score in experiment [18], in [19] and in experiment [20] were 0.107, 0.556 and -0.158, respectively. Besides, the z-score in experiment [8] was 0.953 (inactive); in [12], -1.08 (inactive); in experiment [13] it was -17.2 (active); in experiment [14] it was -3.67 (inactive); in experiment [16], 1.69 (inactive).
On to `C=CC[C@@H]1C=C[C@H](Oc2ccc(C)cc2)[C@@H](COC(=O)NCc2cccc3ccccc23)O1`, for which the composite z-score in [1] is -0.406; in experiment [2], 0.012; in experiment [3], -0.144; in experiment [4], 0.655; in [5], -0.141; in experiment [6] it was 0.528. Moreover, the composite z-score is 0.724 in experiment [7]; -0.174 in [9]; -0.251 in experiment [10]; 0.261 in [11]; 0.557 in experiment [15]; -0.116 in experiment [17]. In addition, the composite z-score in experiment [18] was 0.725; in experiment [19], -0.0971; in [20], -0.136. The z-score in [8] is -0.446 (inactive); in [12], 0.697 (inactive); in [13], -0.341 (inactive); in [14] it was 0.774 (inactive); in [16], -0.61 (inactive).
`CC(C)[C@@H](OCc1ccccc1)[C@H](C)C=NO[C@@H](C)c1cn([C@H](CO)Cc2ccccc2)nn1`: the composite z-score is -0.474 in experiment [1]; 0.384 in experiment [2]; 0.491 in experiment [3]; 0.175 in experiment [4]; 0.301 in experiment [5]; -0.236 in experiment [6]. For the same compound, the composite z-score was -0.419 in experiment [7]; 0.155 in experiment [9]; -0.175 in [10]; 0.195 in experiment [11]; 0.559 in experiment [15]; -0.186 in [17]. Further, the composite z-score in [18] was 0.803; in experiment [19], 0.543; in experiment [20], -0.128. In addition, the z-score in experiment [8] was 0.193 (inactive); in experiment [12] it was -2.32 (inactive); in [13], -3.21 (inactive); in [14], -1.14 (inactive); in experiment [16] it was 0.96 (inactive).
